PubChem BioAssay (NCI)
About 79,000 compounds went through this panel and 15% of them were active in at least one assay; those are over-represented in the sample as a whole. The source made the active and inactive calls. No stated cut-off is given here; in the data, active means growth inhibition above about 70%; inactive means the rest.

Assay: NCI Yeast Anticancer Drug Screen. Data for the sgs1 mgt1 strain (AID 161);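 further: 0% = growth of cultures given vehicle only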
Details: S. cerevisiae sgs1 mgt1 strain, hits give high values; at 50.0 µM unless noted
Procedure, shortened: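 Compounds are added to genetically altered yeast, and growth is compared with cultures given vehicle alone to give percent inhibition.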

Question: Which growth inhibition does the source give for O=C(c1ccccc1)c1ccc2c(Cl)ccc3c2c1CC3 here?
Answer: Its growth inhibition is -9.75% (inactive).

Question: Which growth inhibition does the source give for COC(=O)c1cc(C)n(C)c(=O)c1CN here?
Answer: Its growth inhibition is -8.6% (inactive).

Question: Which growth inhibition does the source give for CN(C)C(=O)NN1CCCCCC1 here?
Answer: The growth inhibition was -14.2% (inactive).

Question: With COC(=O)N/N=C(/CCC(=O)Nc1ccc(C)c(C)c1)CC(=O)C(C)(C)C as the compound, how does the growth inhibition read?
Answer: Its growth inhibition is 8.45% (inactive).

Question: With CCCCCCCSCC(=O)OCC as the compound, how does the growth inhibition read?
Answer: The growth inhibition was -22.5% (inactive).

Question: For CO[C@H]1C[C@H](n2cc(C)c(=O)[nH]c2=O)O[C@@H]1CO, which growth inhibition is on record?
Answer: The growth inhibition was -39.9% (inactive).

Question: With Cc1cc(Cl)ccc1NC(=O)C1C(=O)N(c2ccc(Cl)cc2C)C(=O)/C1=N\N (stereo not drawn) as the compound, how does the growth inhibition read?
Answer: Its growth inhibition is 10.4% (inactive).

Question: With C=CCc1cc2c(C)cc(=O)oc2c(C)c1OC(C)=O as the compound, how does the growth inhibition read?
Answer: The growth inhibition was -1.1% (inactive).

Question: For CCCCCCCCOC(=O)NC1c2ccccc2Oc2c(C)cccc21 (stereo not drawn), which growth inhibition is on record?
Answer: Its growth inhibition is 9.45% (inactive).

Question: Which growth inhibition does the source give for CC(=O)Nc1nnn(C)n1 here?
Answer: Its growth inhibition is 0.8% (inactive).

Question: With CNC(=O)C(C(=O)NC)c1ccccc1 as the compound, how does the growth inhibition read?
Answer: The growth inhibition was -1.15% (inactive).

Question: With O=[n+]1c2c(n([O-])c3ccccc31)CCCCCCCCCC2 as the compound, how does the growth inhibition read?
Answer: Its growth inhibition is 7.15% (inactive).

Question: For CCOC(=O)c1cc(C)ncc1N, which growth inhibition is on record?
Answer: The growth inhibition was -7.1% (inactive).

Question: Which growth inhibition does the source give for CC[N+](CC)(CC)Cc1cn(S(=O)(=O)c2ccccc2)c2ccccc12 here?
Answer: Its growth inhibition is -0.95% (inactive).

Question: For N#CCCC1(CCC#N)CCCC(CCC#N)(CCC#N)C1=O, which growth inhibition is on record?
Answer: Its growth inhibition is 2.15% (inactive).

Question: With Clc1ccc2c(c1)C(=P(c1ccccc1)(c1ccccc1)c1ccccc1)c1cc(Cl)cc(Cl)c1-2 as the compound, how does the growth inhibition read?
Answer: The growth inhibition was 66.8% (inactive).

Question: Which growth inhibition does the source give for CCCCN1CCC(N)=NC1=O here?
Answer: Its growth inhibition is -9.1% (inactive).

Question: With CC1CCCN1CCOC(=O)C(c1ccccc1)C1CCCC1 (stereo not drawn) as the compound, how does the growth inhibition read?
Answer: The growth inhibition was 32.1% (inactive).

Question: With CCc1n[nH]c(=O)n1-n1c(C)ccc1C as the compound, how does the growth inhibition read?
Answer: The growth inhibition was -5.2% (inactive).

Question: With NC(Cc1cc(Br)c(Oc2ccc(O)cc2)c(Br)c1)C(=O)O (stereo not drawn) as the compound, how does the growth inhibition read?
Answer: Its growth inhibition is -9.1% (inactive).

Question: With Cn1c(=O)c2[nH]c(Nc3cccc(Cl)c3)nc2n(C)c1=O as the compound, how does the growth inhibition read?
Answer: Its growth inhibition is -18.8% (inactive).

Question: With NC(N)=NC(N)=Nc1cc(Cl)c(Cl)cc1Cl as the compound, how does the growth inhibition read?
Answer: The growth inhibition was 99.3% (active).

Question: Which growth inhibition does the source give for O=C1C=CC=C/C1=C1/SC(c2ccccc2)=C(O)N1c1ccccc1 here?
Answer: The growth inhibition was -12.5% (inactive).

Question: Which growth inhibition does the source give for CC(=O)C(C)(CC#N)C(CC=O)CCC#N (stereo not drawn) here?
Answer: The growth inhibition was 10.2% (inactive).

Question: For Cc1c2ccncc2c(C)c2c1[nH]c1ccc(O)cc12, which growth inhibition is on record?
Answer: The growth inhibition was 43.9% (inactive).

Question: Which growth inhibition does the source give for CC1(C)OC(=O)N=C1c1ccccc1Cl here?
Answer: Its growth inhibition is -11.3% (inactive).

Question: Which growth inhibition does the source give for O=Nc1c(O)c2ccccc2[nH]c1=O here?
Answer: Its growth inhibition is 34.6% (inactive).

Question: For Cc1ccc2[nH]c(C(=O)O)cc2c1, which growth inhibition is on record?
Answer: Its growth inhibition is 10.8% (inactive).
